PubChem BioAssay (NCATS)
Records with an inconclusive call do not appear. A call without a number means that no potency is given here. The source made the active and inactive calls. Calls follow the shape of the dose curve; as a rule, active = well fitted inhibition curve with a large enough effect; inconclusive = small, poorly fitted or top-dose-only effect; inactive = flat fitted curve, though single readings scatter.

Test: Primary qHTS for inhibitors of nuclear receptor binding SET domain protein 2 (NSD2) in an isogenic RCH-ACV NSD2 p.E1099K mutant (9B) (AID 1645876); also: nearly all actives have a fitted effect of over 70% in size
Details: RCH-ACV (leukaemia line) NSD2 E1099K (9B) viability, CellTiter-Glo, 72 h; series mostly up to 44.9 µM
Potency is read from the fitted curve at half-maximal effect.

| SMILES | Potency |
| --- | --- |
| CCOC(=O)c1ccc(OCCN2C[C@H](O)[C@@H](O)[C@H](O)[C@H]2CO)cc1 | inactive |
| CCCC(=O)O[C@]1(C(=O)COC(=O)CC)CC[C@H]2[C@@H]3CCC4=CC(=O)CC[C@]4(C)[C@H]3[C@@H](O)C[C@@]21C | inactive |
| Nc1ccc2cc3ccc(N)cc3nc2c1 | 2.37 µM (active) |
| CO[C@@]1(NC(=O)CSC[C@@H](N)C(=O)O)C(=O)N2C(C(=O)O)=C(CSc3nnnn3C)CS[C@@H]21 | inactive |
| CN(C)C(=O)CNC(=O)Cc1ccccc1 | inactive |
| NC(=O)NC1N=C([O][Al])NC1=O (stereo not drawn) | inactive |
| O=C(NN1CCCC1)NS(=O)(=O)c1ccc(Cl)cc1 | inactive |
| CC(=O)N(CC(O)CO)c1c(I)c(C(=O)NCCO)c(I)c(C(=O)NCC(O)CO)c1I (stereo not drawn) | inactive |
| O=C(CCOCCOCCOCCOCCC(=O)Nc1c(I)cc(I)c(C(=O)O)c1I)Nc1c(I)cc(I)c(C(=O)O)c1I | inactive |
| C[C@H](N)C(=O)N[C@@H](C)C(=O)NC1[C@H]2CN(c3nc4c(cc3F)c(=O)c(C(=O)O)cn4-c3ccc(F)cc3F)C[C@@H]12 (stereo partly drawn) | 7.5 µM (active) |
| CC(=O)OCC(=O)Nc1cc(C#N)cc(NC(=O)COC(C)=O)c1Cl | inactive |
| O=C(O)C1CCC1 | inactive |
| CCC(=O)O[C@H]1[C@H](O[C@@H]2[C@@H](C)[C@H](O[C@H]3C[C@@](C)(OC)[C@@H](O)[C@H](C)O3)[C@@H](C)C(=O)O[C@H](CC)[C@@](C)(O)[C@H](O)[C@@H](C)C(=O)[C@H](C)C[C@@]2(C)O)O[C@H](C)C[C@@H]1N(C)C | inactive |
